The full list was thinned out, with hits kept by preference.
GALK inh = blocks human galactokinase activity; P51570; Purified GALK, Kinase-Glo residual ATP luminescence; Potency, µM (titrated, usually from 57.5 µM), for the others: top-dose activity change, negative = inhibition, actives largely listed as inhibitors; 0.007% of 270,000 active; further: potency means the concentration at half of the fitted maximal effect; on the % scale 0 is the no-effect control and ±100 the full control effect
Target sequence (P51570 whole entry, looked up): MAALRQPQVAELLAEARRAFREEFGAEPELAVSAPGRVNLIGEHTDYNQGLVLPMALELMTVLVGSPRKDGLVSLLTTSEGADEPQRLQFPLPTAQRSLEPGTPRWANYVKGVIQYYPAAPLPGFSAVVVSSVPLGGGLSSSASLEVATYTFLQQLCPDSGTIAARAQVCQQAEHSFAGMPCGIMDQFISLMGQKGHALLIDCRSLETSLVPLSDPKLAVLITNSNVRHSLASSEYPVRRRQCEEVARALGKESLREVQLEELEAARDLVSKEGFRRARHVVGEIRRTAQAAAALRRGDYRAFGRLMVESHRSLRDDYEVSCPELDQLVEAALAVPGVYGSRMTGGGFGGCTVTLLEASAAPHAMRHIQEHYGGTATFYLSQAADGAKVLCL
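Human GALK (5 nM) with 35 uM ATP and 100 uM galactose in 20 mM HEPES pH 8.0, 5 mM MgCl2, 60 mM NaCl, 1 mM DTT, 0.01% BSA. After 1 h at room temperature, leftover ATP was read by Kinase-Glo Plus luminescence.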
HTT aggregate = inhibitors of mutant huntingtin aggregate formation in PC12 cells | PC12 HttQ103-GFP aggregates, Acumen cytometry, 40 h | Potency, µM (highest dose often 46.1 µM), for the others: at the highest dose activity change, negative = inhibition, actives largely listed as inhibitors | 1.1% of 220,000 active; further: potency means the concentration at half of the fitted maximal effect; on the % scale 0 is the no-effect control and ±100 the full control effect; nearly all actives have a fitted effect of over 60% in size
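Inducible Q103 Huntingtin exon 1–GFP PC12 line, 1500 cells/well in phenol red free DMEM with 5% equine and 5% calf serum. Tebufenozide 100 nM induced expression; compounds titrated; aggregates quantified by cytometry.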
PI4K2A block = blocks human PI4K2A kinase activity | activity change, negative = inhibition, % at 76.9 µM | purified PI4K2A, ADP-Glo luminescence, 1 h; active compounds read low | AID 1346378 | Q9BTU6 | 0.13% of 420,000 active; in the data active means activity change below about -50%; inconclusive means mostly about -30% to -49%;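 further: -100% = wells without enzyme as full effect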
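ADP-Glo luminescence measured ADP generated by PI4K2A enzyme (4 ug/mL before mixing) with 1.2 mM PI substrate (pre-mix) and 300 microM ATP (pre-mix). Tris pH7.5 buffer with MgCl2, Triton X-100; 1 h reaction at ambient temperature.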
HTT cytoprotect = Huntington cell model cytoprotection by ATP luminescence. 0.14% of 230,000 active. PC12 HTT-Q103 induced, cytoprotection, ATP luminescence, 40 h. Potency, µM (top dose mostly 56.4 µM), without a hit: cytoprotection (ATP increase), actives largely listed as activators; further: potency means the concentration at half of the fitted maximal effect; % of control where 0% means no effect; nearly all actives have a fitted effect of over 45% in size
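ATP quantification (ATPlite) reports survival of PC12 cells in which tebufenozide, 100 nM final, switches on Htt exon 1 with 103 glutamines linked to GFP; compounds are titrated.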
An asterisk follows results filed as active; i = inactive; ? = inconclusive; . = not tested or not shown; [ ] = dose if it differs, or a comment. Unless noted, the call rests on the fitted dose curve; in most records, active means well fitted curve in the direction sought with a large enough effect; inconclusive means small, poorly fitted or top-dose-only effect, or another doubt; inactive means no such curve, though single readings can be large; an effect the other way counts as inactive or inconclusive.

SMILES	GALK inh	HTT aggregate	PI4K2A block	HTT cytoprotect
CCOC(=O)c1ccc(S(=O)(=O)Nc2nc3cc(S(=O)(=O)NC4=NCCCCC4)ccc3s2)cc1	-2%	-19%	-12	18µM*
Cc1cccc2sc(NC(=O)CN(C)S(=O)(=O)c3cccs3)nc12	1%	16µM*	5	-15%
O=C(OCC1(COC(=O)c2cccnc2)CCCC(COC(=O)c2cccnc2)(COC(=O)c2cccnc2)C1O)c1cccnc1	.	.	-2	.
COc1ccc(CC(=O)Nc2cccc(-c3nnc(-c4ccccc4)o3)c2)cc1OC	0%	22µM*	-4	-149%[0.074 µM]
O=C(c1cccc2c1-c1ccccc1/C2=N/O)N1CCCCC1	0%	11µM*	-4	6%
COc1ccc(OC)c(-c2cc(C(=O)Nc3c(C)nn(Cc4ccccc4)c3C)no2)c1	4%	?	-54*	-61%
CCCn1c2c(c(O)c(C(=O)Nc3ncccc3O)c1=O)CCCC2	5%	13µM*	-4	-12%
O=C(CSc1nnc(Cn2nnc3ccccc32)o1)N(Cc1ccc(Cl)cc1)c1ccccc1	1%	7.1µM*	-2	-13%
COc1ccc(CCn2nnnc2C2(c3ccc(C)cc3)CC2)cc1	.	.	-5	.
Cc1cc(NC(=O)CCS(=O)(=O)c2nc(-c3ccccc3)cc(C(F)(F)F)n2)no1	-2%	.	13	-33%
COc1cccc(C(=O)CC2c3c(c(Br)c4c(c3OC)OCO4)CCN2C)c1 (stereo unspecified)	.	.	.	-34%
Cc1ccc(C(=O)O/N=C/c2c(C(F)(F)F)nn(C)c2Sc2ccc(Cl)cc2)cc1	-1%	13µM*	57	-3%
COc1ccc(C/C(O)=C(\C#N)c2nc3ccccc3s2)cc1	?	13µM*	-7	6%[10 µM]
Cc1cc(C)nc(-n2ncc3c2CCCC3=O)n1	12%	?	2	25µM*
CN(C)c1ccc(/C=C/c2cc[n+](C)cc2)cc1	3%	2.5µM*	-12	-70%
O=C(N1CCOCC1)N1CCN(c2ccccc2)CC1	-1%	7%	-3	2%
Cc1[nH]n(-c2ccccc2)c(=O)c1N=O	6%	0.63µM*	-4	.
Oc1ccc2ccccc2c1/C=N/Nc1nnc(-c2ncc[nH]2)c2ccccc12	0%	0.79µM*	4	-76%[10 µM]
COc1cc2c(cc1OC)C(c1ccc(-c3ccc(Cl)c(Cl)c3)o1)=NCC2	3%	8.9µM*	8	8%[10 µM]
COc1cc2c3nnc(-c4ccc(F)cc4)c-3cn(Cc3cccc(C)c3)c2cc1OC	0%	-22%	-4	0%[10 µM]
CN(C)CCn1c(C(=O)Nc2ccccc2)cc2ccccc21	-1%	3.2µM*	9	38%
C=C(C(C)=O)C(O)c1cccc(Br)c1 (stereo unspecified)	.	.	.	18%
COc1ccc2c(c1)C(=O)[C@H](OC(=O)NS(=O)(=O)c1ccc(C)cc1)[C@@H](c1ccc(OC)c(Br)c1)O2	.	.	.	-29%
Cc1nc2n(c(=O)c1CCN1CCC(C(=O)c3ccc(F)cc3)CC1)CCS2	.	.	-5	.
CC(C)(C)c1cc(=O)n(-c2ccccc2)[nH]1	.	0%	-54*	.
SMILES	GALK inh	HTT aggregate	PI4K2A block	HTT cytoprotect
CCOC(=O)C1(C(=O)OCC)Cc2c([nH]c3ccccc23)[C@]2(N1)C(=O)N(C)c1ccc(Br)cc12	.	.	-3	.
Cc1cc(N/N=C/c2ccc(O)c(C)c2O)nc(-c2ccccc2O)n1	-4%	16µM*	3	25%[10 µM]
C/C(CC(=O)Nc1ccc(Cl)c(C(F)(F)F)c1)=N\NC(=O)c1ccccc1O	0%	16µM*	-4	-4%[10 µM]
CN1C[C@@H](C(=O)N[C@]2(C)O[C@]3(O)[C@H]4CCCN4C(=O)[C@H](Cc4ccccc4)N3C2=O)C[C@H]2c3cccc4[nH]cc(c34)C[C@@H]21	.	.	.	-19%[1.9 µM]
Cc1cc(C(=O)N/N=C/c2cc(Br)cc(Br)c2OC(=O)c2cccc(F)c2)n[nH]1	-1%	-4%[9.22 µM]	-1	14%[10 µM]
COC(=O)/C=C1\S/C(=N/NC(=O)c2ccccc2)NC1=O	0%	0%	-1	11%
COc1ccc(CC(=O)Nc2cccc(-c3nnc(-c4cccc(C)c4)o3)c2)cc1OC	-2%	11µM*	8	-28%[10 µM]
O=C(CSc1nc(NS(=O)(=O)c2ccccc2)cc(=O)[nH]1)Nc1ccc(Cl)cc1	-1%	0%[9.22 µM]	-27	2%[10 µM]
Cc1ccccc1NC(=O)OC1CCC12CCC(c1ccccc1)CC2 (stereo unspecified)	.	.	-1	.
CS(=O)(=O)N(CC(=O)Nc1ccc(CC#N)cc1)c1ccc(C23CC4CC(CC(C4)C2)C3)cc1	1%	22µM*	-1	41%[10 µM]
Cc1nc2sccn2c1-c1csc(NCc2ccccc2)n1	-1%	7.1µM*	-1	-79%
Cc1ccc(F)cc1CNC(=O)c1cc(COc2ccc3ncccc3c2)on1	0%	13µM*	-3	-2%
CCCC[n+]1c(C)sc2cc(OC)ccc21	0%	6%[9.22 µM]	-12	-3%[10 µM]
Cn1nc(CC(=O)Nc2ccc(N3CCN(C(=O)OC(C)(C)C)CC3)cc2)c2ccccc2c1=O	-3%	4µM*	2	32%[10 µM]
CCOC(=O)c1ccccc1NC(=O)CN(c1ccccc1)S(=O)(=O)c1ccc(OCC)cc1	.	.	-5	.
COc1ccc(OC)c(C2OCCC=CC2C)c1 (stereo unspecified)	.	.	.	0%[10 µM]
O=C1N/C(=N\N=C\c2cccs2)SC1Cc1ccc(Cl)cc1Cl (stereo unspecified)	-4%	-9%	7	-1%[10 µM]
COC(=O)[C@]12C[C@H](CC(=O)N3CCCC3)C(=O)N(Cc3ccc(Cl)cc3Cl)C1=C[C@H](C(C)(C)C)O[C@@H]2C	.	.	0	.
O=C(Nc1ccccc1Cc1ccccc1)c1ccccc1NS(=O)(=O)c1ccc(Cl)s1	1%	2.5µM*	1	.
C#CCN1C(=O)[C@@](O)(c2cccn2C)c2cc(F)ccc21	.	.	-10	.
CC(C)ON([C@@H](C(=O)NO)C(C)C)S(=O)(=O)c1ccc(-c2ccccc2)cc1	.	.	2	.
Oc1cccc(-c2c3nc(c(-c4cccc(O)c4)c4ccc([nH]4)c(-c4cccc(O)c4)c4nc(c(-c5cccc(O)c5)c5ccc2[nH]5)CC4)C=C3)c1	.	.	-23	.
CCN1C(=O)C2C(C1=O)N1C(c3ccccc3)C3C(=O)N(CC)C(=O)C3N1C2c1ccccc1 (stereo unspecified)	0%	5%	7	0%
C=C1C(=O)[C@@]23[C@H](O)C[C@@H]4C(C)(C)CC[C@H](O)[C@]4(C)[C@@H]2C[C@H](O)[C@@H]1[C@H]3O	.	3.2µM*	-3	.
C/C(=N\Nc1nc(C)cc(C)n1)c1ccc(N2CCOCC2)cc1	9%	11µM*	-6	3%[10 µM]
Cc1c(CCOC(=O)CC23CC4CC(CC(C4)C2)C3)sc[n+]1Cc1ccccc1	0%	11µM*	-1	-60%
C[C@H]1Cc2c(-c3ccccc3)nc3c(c2CO1)CN(C(=O)Nc1cccc(C#N)c1)CC3	.	.	.	4%[10 µM]
COC(=O)[C@H]1O[C@@H](c2cc(OC)c(C)c(OC)c2OCc2ccccc2)[C@H](C)[C@H]2O[C@@]12C	.	.	.	-61%
Cc1[nH]cnc1C(=O)N/N=C/c1c(Cl)cccc1Cl	20%	.	-69*	.
Cc1nnsc1NC(=O)OCc1ccc(Cl)cc1Cl	-2%	?	2	-65%

High-throughput results: PubChem BioAssay, National Center for Advancing Translational Sciences (NCATS)
